Inconclusive results are not listed. Calls of active or inactive are those of the source. How the source made its calls: active means hit-call score of the fitted dose curve at least 0.9, where 1 is the maximum; inconclusive means response in the unintended direction; inactive means score below 0.9.

Our source for the AC50 and outcome values is PubChem BioAssay (EPA / NIEHS).

Read-out in this assay: xenobiotic metabolism (CYP1A2), CYP1A2 (gene 1544)
The experiment in a line: CLD_CYP1A2_48hr: CellzDirect (CLD) Gene Expression Assay for xenobiotic metabolism (CYP1A2) at 48 hours (AID 2283703). On the procedure: CLD_48hr is a cell-based, multiplexed-readout assay that uses hepatocyte, a human liver primary cell, with measurements taken at 48 hours after chemical dosing in a 96-well plate.CLD_CYP1A2_48hr is one of 16 assay component(s) measured or calculated from the CLD_48hr assay. It is designed to make measurements of mRNA induction, a form of inducible reporter, as detected with chemiluminescence signals by Quantitative Nuclease Protection Assay (qNPA) technology.Data from the assay component CLD_CYP1A2_48hr was analyzed at the endpoint, CLD_CYP1A2_48hr, in the positive analysis fitting direction relative to DMSO as the negative control and baseline of activity. Using a type of inducible reporter, gain-of-signal activity can be used to understand changes in the reporter gene as they relate to the gene CYP1A2. Furthermore, this assay endpoint can be referred to as a primary readout. To generalize the intended target to other relatable targets, this assay endpoint is annotated to the cyp intended target family, where subfamily is xenobiotic metabolism.
Human hepatocyte cultures were treated daily for two consecutive days with fresh dosing solutions containing appropriate concentrations of the 320 ToxCast chemicals (chemical identities were blinded to CellzDirect and other ToxCast collaborators), vehicle control (0.2% DMSO), and positive control inducers as summarized in Table 1. Due to the large number of treatment groups and chemicals examined, the ToxCast chemicals were divided into two groups (spanning two independent cultures of hepatocytes from separate donor preparations (Hu778: ToxCast plates 1 and 2; Hu776: ToxCast plates 3 and 4). Each preparation of human hepatocyte cultures was treated with respective vehicle control, medium only control, set of six positive controls/reference chemicals for the five hepatic receptor pathways, and a subset of eight of the ToxCast chemicals (indoxacarb, pyrithiobac-sodium, norflurazon, cyhalofop-butyl, methomyl, thiram, acetochlor, and propiconazole). These replicate data, coupled with internal replicates designed within the blinded ToxCast chemical library, provided additional data to evaluate interindividual differences between hepatocyte preparations and their potential impact on chemical profiles.Cell morphology and integrity were evaluated using phase-contrast microscopy as an indicator of hepatocyte cell health (Tyson & Green, 1987). Cultures for each treatment group (i.e., media, vehicle [0.2% DMSO], positive control inducers [multiple concentrations], and the ToxCast chemicals [multiple concentrations]) were observed and cell morphology was assessed relative to vehicle control cultures at each harvest time point (0, 6, 24, or 48 h). […] Images were evaluated at the conclusion of the study to assess changes in cell integrity and account for the effects of chemical exposure on uncharacteristic changes in concentration-dependent gene expression profiles. The results from these determinations of apparent cytotoxicity were annotated (yes/no) alongside the corresponding qNPA data for reference.At the conclusion of each treatment period, hepatocyte cultures (96-well) were washed with 1 volume of HBSS, lysed by addition of 25 ul ArrayPlate lysis buffer (HTG, Tucson, AZ), and 70 ul/well of Denaturation Oil, denatured by incubation at 95C for 10 min, and frozen at approximately -70C until analysis by nuclease protection assay (qNPA) (Roberts et al., 2007). For qNPA analysis, cell lysates were thawed at 50C for approximately 30 min, qNPA probes were added, and samples were incubated at 95C for 10 min to begin the detection process by denaturing the target RNA, dissociating the duplexes and secondary structure hybridization. At the conclusion of the hybridization period, S1 nuclease reagent was added to each sample to digest all nonprotected nucleotides at 50C for 60-90 min. […]
In general, AC50 refers to the concentration giving half of the maximal activity seen. Consider `CCc1ccc(C(=O)NN(C(=O)c2cc(C)cc(C)c2)C(C)(C)C)cc1`, for which the concentration at half-maximal activity (AC50) is 5.55 µM (active). Regarding `CNC(=O)Oc1ccccc1OC(C)C`, the call was inactive. Consider `CCOc1nc(NC)nc(NC(=O)NS(=O)(=O)c2ccccc2C(=O)OC)n1`, for which the AC50 was 14.3 µM (active). The same measure, in the same setting: with `CCC(C)(NC(=O)c1cc(Cl)c(C)c(Cl)c1)C(=O)CCl` (stereo not given) the figure was 20 µM (active).

Turning to `OCCOc1ccccc1`, the call was inactive. Regarding `COP(=S)(OC)Oc1ccc([N+](=O)[O-])cc1`, the concentration at half-maximal activity (AC50) was 5.33 µM (active). Turning to `CNC(=O)Oc1cccc(N=CN(C)C)c1`, the compound was called inactive.

For `Cc1cc(C)nc(NC(=O)NS(=O)(=O)c2ccccc2C(=O)OC2COC2)n1`, the call was inactive. On to `CC1(C)C(C=C(Cl)Cl)C1C(=O)OC(C#N)c1ccc(F)c(Oc2ccccc2)c1` (stereo not given), for which the outcome was inactive.

As for `[2H]C1([2H])[n+]2ccccc2-c2cccc[n+]2C1([2H])[2H]`, the result was inactive. Consider `O=S(=O)(O)C(F)(F)C(F)(F)C(F)(F)C(F)(F)C(F)(F)C(F)(F)C(F)(F)C(F)(F)F`, for which the call was inactive.

For `N#Cc1c(Cl)c(Cl)c(Cl)c(C#N)c1Cl`, the result was inactive. On the same count and under the same terms, with `O=C(NC(=O)c1c(F)cccc1F)Nc1ccc(OC(F)(F)C(F)OC(F)(F)F)c(Cl)c1` (stereo not given) the entry was “inactive”. On to `COC(=O)c1ccccc1CS(=O)(=O)NC(=O)Nc1nc(OC)cc(OC)n1`, for which the compound was classed as inactive. On to `CC(C)(C)C(O)C(Oc1ccc(Cl)cc1)n1cncn1` (stereo not given), for which the AC50 is 5.29 µM (active). As for `COP(=O)(OC)OC=C(Cl)Cl`, the compound was called inactive. `O=C(O)C(F)(F)C(F)(F)C(F)(F)C(F)(F)C(F)(F)C(F)(F)C(F)(F)F`: the result was inactive. As for `CC(C)(C)C(O)/C(=C\c1ccc(Cl)cc1Cl)n1cncn1` (stereo not given), the AC50 was 3.7 µM (active). As to `CCN(CC)C(=O)SCc1ccc(Cl)cc1`, the compound was called inactive. Regarding `CCCN(CCOc1c(Cl)cc(Cl)cc1Cl)C(=O)n1ccnc1`, the AC50 was 0.178 µM (active). On to `CCS(=O)(=O)c1cccnc1S(=O)(=O)NC(=O)Nc1nc(OC)cc(OC)n1`, for which the call was inactive. Turning to `O=C(Nc1ccccc1)Nc1cnns1`, the AC50 is 3.38 µM (active). For `CNC(=O)CSP(=S)(OC)OC`, the compound was classed as inactive. For the compound `CCOCN(C(=O)CCl)c1c(C)cccc1CC`, the compound was classed as inactive.

As to `Cc1[nH]c(=O)n(C(C)(C)C)c(=O)c1Cl`, the compound was called inactive. For `CN1CSC(=S)N(C)C1`, the compound was called inactive.

As to `CCCN(CCC)c1c([N+](=O)[O-])cc(C(F)(F)F)cc1[N+](=O)[O-]`, the AC50 is 9.22 µM (active). For the compound `O=[N+]([O-])c1c(Cl)c(Cl)c(Cl)c(Cl)c1Cl`, the AC50 is 3.86 µM (active). Take `CC(C)N(C(=O)COc1nnc(C(F)(F)F)s1)c1ccc(F)cc1`: the call was inactive. Consider `O=C(O)COc1ccc(Cl)cc1Cl`, for which the call was inactive. As to `O=C(O)CCCOc1ccc(Cl)cc1Cl`, the outcome was inactive. On the same count and under the same terms, to `COC(=O)c1ccccc1S(=O)(=O)NC(=O)N(C)c1nc(C)nc(OC)n1` belongs “inactive”. Turning to `CCC(C)Nc1c([N+](=O)[O-])cc(C(C)(C)C)cc1[N+](=O)[O-]` (stereo not given), the AC50 was 5.38 µM (active). Turning to `CCOC1Oc2ccc(OS(C)(=O)=O)cc2C1(C)C` (stereo not given), the outcome was inactive. Turning to `COc1cc(OC)nc(NC(=O)NS(=O)(=O)c2cc(NC=O)ccc2C(=O)N(C)C)n1`, the call was inactive.

Turning to `CCC(C)(C)C(=O)OC1=C(c2ccc(Cl)cc2Cl)C(=O)OC12CCCCC2`, the AC50 is 20 µM (active). Regarding `COP(=S)(OC)Oc1ccc(SC)c(C)c1`, the AC50 is 6.69 µM (active). As to `COC(=O)c1ccccc1S(=O)(=O)NC(=O)Nc1nc(C)nc(OC)n1`, the result was inactive.

Turning to `CC1(c2ccc(Oc3ccccc3)cc2)OC(=O)N(Nc2ccccc2)C1=O` (stereo not given), the AC50 is 0.661 µM (active). Turning to `CC(C)OC(=O)Nc1cccc(Cl)c1`, the AC50 is 2.46 µM (active).
